Data as given in PubChem BioAssay (NCI).
Compounds without any hit were thinned out: in the full panel of roughly 83,000, 20% have a hit.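 Note: values are percent growth. 100 is the growth of untreated cells, values between 100 and 0 indicate rising inhibition; between -100 and 0 indicates cell death.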 The source made the active and inactive calls. Rule for the calls: active = growth percent below 10; inactive = the rest.

Assays:
Assay in all cases: NCI-60 one-dose screen, 48 h (100 = growth as untreated, 0 = no growth, -100 = all killed)
Settings in all cases: 10 µM unless noted
SK-MEL-2 melanoma = test system: SK-MEL-2 melanoma
EKVX NSCLC = test system: EKVX NSCLC
SN12C renal = test system: SN12C renal
UO-31 renal = test system: UO-31 renal
TK-10 renal = test system: TK-10 renal
ACHN renal = test system: ACHN renal
CAKI-1 renal = test system: CAKI-1 renal
A498 renal = test system: A498 renal
CCRF-CEM leukemia = test system: CCRF-CEM leukemia
MOLT-4 leukemia = test system: MOLT-4 leukemia
SR leukemia = test system: SR leukemia
RPMI-8226 leukemia = test system: RPMI-8226 leukemia
OVCAR-8 ovarian = test system: OVCAR-8 ovarian
OVCAR-5 ovarian = test system: OVCAR-5 ovarian
OVCAR-4 ovarian = test system: OVCAR-4 ovarian
SK-OV-3 ovarian = test system: SK-OV-3 ovarian
IGROV1 ovarian = test system: IGROV1 ovarian
OVCAR-3 ovarian = test system: OVCAR-3 ovarian
HS 578T breast = test system: HS 578T breast
NCI/ADR-RES ovarian = test system: NCI/ADR-RES ovarian

Measured: growth

O=C1c2cccc3cccc(c23)C(=O)N1C/C=C/c1ccc2c3c(cccc13)C(=O)N(CCO)C2=O
inactive: SK-MEL-2 melanoma 90.7% | EKVX NSCLC 91.5% | SN12C renal 75.7% | UO-31 renal 48.1% | TK-10 renal 98.7% | ACHN renal 34.1% | CAKI-1 renal 63.1% | A498 renal 74.7% | CCRF-CEM leukemia 83.3% | MOLT-4 leukemia 80% | SR leukemia 67.1% | RPMI-8226 leukemia 74% | OVCAR-8 ovarian 69.6% | OVCAR-5 ovarian 79.2% | OVCAR-4 ovarian 40.1% | SK-OV-3 ovarian 72.3% | IGROV1 ovarian 78.7% | OVCAR-3 ovarian 87.9% | HS 578T breast 61.6% | NCI/ADR-RES ovarian 80.2%

O=C(N/N=C\c1ccccc1S(=O)(=O)O)N/N=C/c1ccccc1S(=O)(=O)O
inactive: SK-MEL-2 melanoma 99.8% | EKVX NSCLC 102% | SN12C renal 102% | UO-31 renal 92.5% | TK-10 renal 100% | ACHN renal 98.7% | CAKI-1 renal 88.7% | A498 renal 101% | CCRF-CEM leukemia 102% | MOLT-4 leukemia 92.3% | SR leukemia 90.3% | RPMI-8226 leukemia 94.6% | OVCAR-8 ovarian 100% | OVCAR-5 ovarian 97.1% | OVCAR-4 ovarian 109% | SK-OV-3 ovarian 108% | IGROV1 ovarian 109% | OVCAR-3 ovarian 108% | HS 578T breast 93.9% | NCI/ADR-RES ovarian 103%

COC(=O)N1CC(Oc2ccccn2)C2CC1c1ccccc1O2 (stereo not given)
inactive: SK-MEL-2 melanoma 116% | EKVX NSCLC 104% | SN12C renal 93% | UO-31 renal 88.6% | TK-10 renal 98.2% | ACHN renal 95.7% | CAKI-1 renal 93.3% | A498 renal 83.4% | CCRF-CEM leukemia 87.8% | MOLT-4 leukemia 94.5% | SR leukemia 94.8% | RPMI-8226 leukemia 85.6% | OVCAR-8 ovarian 98.7% | OVCAR-5 ovarian 107% | OVCAR-4 ovarian 103% | SK-OV-3 ovarian 103% | IGROV1 ovarian 120% | OVCAR-3 ovarian 110% | HS 578T breast 86% | NCI/ADR-RES ovarian 98.5%

O=C(NNC(=O)c1ccc(NC(=O)c2ccccn2)cc1)Nc1ccc2ccccc2c1
inactive: SK-MEL-2 melanoma 114% | EKVX NSCLC 113% | SN12C renal 101% | UO-31 renal 82.5% | TK-10 renal 111% | ACHN renal 104% | CAKI-1 renal 106% | A498 renal 137% | CCRF-CEM leukemia 104% | MOLT-4 leukemia 108% | SR leukemia 126% | RPMI-8226 leukemia 109% | OVCAR-8 ovarian 102% | OVCAR-5 ovarian 121% | OVCAR-4 ovarian 106% | SK-OV-3 ovarian 115% | IGROV1 ovarian 109% | OVCAR-3 ovarian 126% | HS 578T breast 111% | NCI/ADR-RES ovarian 106%

CCCCCCCC/C=C\CCCCCCCCOc1ccc(CC(=O)NCC[N+]2(C)CCOCC2)cc1
inactive: SK-MEL-2 melanoma 112% | EKVX NSCLC 91.2% | SN12C renal 64.1% | UO-31 renal 93.5% | TK-10 renal 44.7% | ACHN renal 82.9% | CAKI-1 renal 53.5% | A498 renal 91.8% | CCRF-CEM leukemia 53% | MOLT-4 leukemia 79.9% | SR leukemia 71.7% | RPMI-8226 leukemia 66.6% | OVCAR-8 ovarian 73% | OVCAR-5 ovarian 29.5% | OVCAR-4 ovarian 97.3% | SK-OV-3 ovarian 98.8% | OVCAR-3 ovarian 98.1% | HS 578T breast 72.5% | NCI/ADR-RES ovarian 104%
active: IGROV1 ovarian 5.35%

N[C@H]1CCC[C@@H]1NCCCCN1C(=O)c2cccc3cc([N+](=O)[O-])cc(c23)C1=O
active: CCRF-CEM leukemia 2.24% | MOLT-4 leukemia 0.264% | SR leukemia -6.77%
inactive: SK-MEL-2 melanoma 84.2% | EKVX NSCLC 73.2% | SN12C renal 29.7% | UO-31 renal 66% | TK-10 renal 44.5% | ACHN renal 22.4% | CAKI-1 renal 94.3% | A498 renal 62.6% | RPMI-8226 leukemia 58.3% | OVCAR-8 ovarian 37.1% | OVCAR-5 ovarian 73.6% | OVCAR-4 ovarian 44.5% | SK-OV-3 ovarian 42.1% | IGROV1 ovarian 34.5% | OVCAR-3 ovarian 53% | HS 578T breast 65.4% | NCI/ADR-RES ovarian 77%

O=C(Nc1ccc(Br)cc1)C1=NCCCCN1
inactive: SK-MEL-2 melanoma 103% | EKVX NSCLC 86.1% | SN12C renal 94.7% | UO-31 renal 67.6% | TK-10 renal 93.4% | ACHN renal 64.1% | CAKI-1 renal 52.4% | A498 renal 95.7% | CCRF-CEM leukemia 84.5% | MOLT-4 leukemia 96.5% | SR leukemia 107% | RPMI-8226 leukemia 94.3% | OVCAR-8 ovarian 74.8% | OVCAR-5 ovarian 84.6% | OVCAR-4 ovarian 96.5% | SK-OV-3 ovarian 96.1% | IGROV1 ovarian 87.5% | OVCAR-3 ovarian 103% | HS 578T breast 97.1% | NCI/ADR-RES ovarian 82.5%

CC(=C(c1ccc(OCCN2CCCCC2)cc1)c1ccc(OCCN2CCCCC2)cc1)c1ccc(Cl)cc1
active: SK-MEL-2 melanoma -82.9% | EKVX NSCLC -86.4% | SN12C renal -91.1% | UO-31 renal -96% | TK-10 renal -88.5% | ACHN renal -99.1% | CAKI-1 renal -98.4% | A498 renal -85.9% | CCRF-CEM leukemia -71.5% | MOLT-4 leukemia -71.2% | SR leukemia -60.3% | RPMI-8226 leukemia -61.7% | OVCAR-8 ovarian -77.4% | OVCAR-5 ovarian -92.5% | OVCAR-4 ovarian -88.8% | SK-OV-3 ovarian -91.1% | IGROV1 ovarian -83% | OVCAR-3 ovarian -91.4% | HS 578T breast -72.4% | NCI/ADR-RES ovarian -90.8%

C=C1C(=O)O[C@H]2[C@H]1CC/C(COC(=O)NCc1ccc(Cn3c(=O)sn(-c4ccc(C#N)cc4)c3=O)cc1)=C\CC[C@@]1(C)O[C@@H]21
inactive: SK-MEL-2 melanoma 84.8% | EKVX NSCLC 92.2% | SN12C renal 50.3% | UO-31 renal 75.9% | TK-10 renal 48.9% | ACHN renal 79.5% | CAKI-1 renal 58.4% | A498 renal 120% | MOLT-4 leukemia 30% | SR leukemia 55% | OVCAR-8 ovarian 74.1% | OVCAR-5 ovarian 86% | OVCAR-4 ovarian 46.5% | SK-OV-3 ovarian 93.1% | IGROV1 ovarian 57.8% | HS 578T breast 99.4% | NCI/ADR-RES ovarian 103%
active: CCRF-CEM leukemia 3.9% | RPMI-8226 leukemia 6.41% | OVCAR-3 ovarian -39.5%

COC(=O)c1c2c(c(C)[n+]([O-])c1C)C(=O)C(NCc1cccc(Cl)c1)=CC2=O
inactive: SK-MEL-2 melanoma 33.7% | EKVX NSCLC 46.2% | UO-31 renal 50.6% | TK-10 renal 73.5% | ACHN renal 26.6% | CAKI-1 renal 42.2% | A498 renal 106% | CCRF-CEM leukemia 17.5% | RPMI-8226 leukemia 26.9% | OVCAR-5 ovarian 40.6% | SK-OV-3 ovarian 81.3% | HS 578T breast 79.1%
active: SN12C renal 0.796% | MOLT-4 leukemia -12.6% | SR leukemia 9.98% | OVCAR-8 ovarian -5.76% | OVCAR-4 ovarian -76% | IGROV1 ovarian 2.76% | OVCAR-3 ovarian -23.9% | NCI/ADR-RES ovarian 0.849%

CCCn1nc(C(=O)N(C)Cc2ccccc2)c2c1CCC(N1CCc3ccccc31)C2 (stereo not given)
inactive: SK-MEL-2 melanoma 106% | EKVX NSCLC 95.2% | SN12C renal 98.9% | UO-31 renal 81.4% | TK-10 renal 105% | ACHN renal 96% | CAKI-1 renal 86.7% | A498 renal 95.9% | CCRF-CEM leukemia 96.6% | MOLT-4 leukemia 89.9% | SR leukemia 104% | RPMI-8226 leukemia 90.8% | OVCAR-8 ovarian 93.4% | OVCAR-5 ovarian 92.2% | OVCAR-4 ovarian 102% | SK-OV-3 ovarian 112% | IGROV1 ovarian 85.1% | OVCAR-3 ovarian 102% | HS 578T breast 96.4% | NCI/ADR-RES ovarian 94.4%

CC1(C)CC[C@]23CC[C@]4(C)[C@H](CC[C@@H]5[C@@]6(C)C/C(=C/c7ccncc7)C(=O)C(C)(C)[C@@H]6CC[C@]54C)[C@H]2[C@H]1OC3
inactive: SK-MEL-2 melanoma 80.9% | EKVX NSCLC 92.3% | SN12C renal 76.7% | UO-31 renal 57.1% | TK-10 renal 97% | ACHN renal 91% | CAKI-1 renal 66.4% | CCRF-CEM leukemia 44.3% | MOLT-4 leukemia 50.4% | SR leukemia 56.5% | RPMI-8226 leukemia 50% | OVCAR-8 ovarian 75.1% | OVCAR-5 ovarian 89.8% | OVCAR-4 ovarian 92.2% | SK-OV-3 ovarian 94.7% | IGROV1 ovarian 80.5% | OVCAR-3 ovarian 84.4% | HS 578T breast 84.9% | NCI/ADR-RES ovarian 97.8%
active: A498 renal -3.63%

C=C(C)[C@@H]1CCC[C@]2(C(=O)N3CCN(C)CC3)CC[C@]3(C)[C@@H](CC[C@@H]4[C@@]5(C)CC/C(=N\NC(=O)c6ccncc6)C(C)(C)[C@@H]5CC[C@]43C)[C@@H]12
inactive: SK-MEL-2 melanoma 106% | EKVX NSCLC 111% | SN12C renal 80.1% | UO-31 renal 73.4% | TK-10 renal 116% | ACHN renal 88.3% | CAKI-1 renal 80.7% | A498 renal 119% | CCRF-CEM leukemia 25.9% | MOLT-4 leukemia 55.9% | RPMI-8226 leukemia 78.2% | OVCAR-8 ovarian 96.7% | OVCAR-5 ovarian 80.1% | OVCAR-4 ovarian 91.5% | SK-OV-3 ovarian 109% | IGROV1 ovarian 82.7% | OVCAR-3 ovarian 95.5% | HS 578T breast 103% | NCI/ADR-RES ovarian 99.3%
active: SR leukemia 7.99%

Nc1nc(N)c2c(n1)NC(c1cccc(Nc3ccnc4cc(C(F)(F)F)ccc34)c1)CC(c1ccccc1)=N2 (stereo not given)
inactive: SK-MEL-2 melanoma 35.1% | EKVX NSCLC 51.5% | SN12C renal 65.4% | UO-31 renal 62.6% | TK-10 renal 83.1% | ACHN renal 75.8% | CAKI-1 renal 42.7% | A498 renal 77.8% | CCRF-CEM leukemia 32.4% | OVCAR-8 ovarian 63% | OVCAR-5 ovarian 113% | OVCAR-4 ovarian 57.8% | SK-OV-3 ovarian 65.3% | IGROV1 ovarian 59.4% | OVCAR-3 ovarian 45.3% | HS 578T breast 53.7% | NCI/ADR-RES ovarian 70.2%
active: MOLT-4 leukemia 6.47% | SR leukemia 4.11% | RPMI-8226 leukemia 9.67%

CCN1CCN(CCNc2nccc(-c3c(-c4ccc(F)c(OC)c4)nc4sccn34)n2)S1(=O)=O
inactive: SK-MEL-2 melanoma 37.7% | EKVX NSCLC 88.5% | SN12C renal 70.8% | UO-31 renal 86.9% | TK-10 renal 118% | ACHN renal 59.6% | CAKI-1 renal 77.5% | A498 renal 102% | CCRF-CEM leukemia 59.5% | MOLT-4 leukemia 81.8% | SR leukemia 45.3% | RPMI-8226 leukemia 68.7% | OVCAR-8 ovarian 77.2% | OVCAR-5 ovarian 114% | OVCAR-4 ovarian 92% | SK-OV-3 ovarian 87.5% | IGROV1 ovarian 74.4% | OVCAR-3 ovarian 85.5% | HS 578T breast 77.7% | NCI/ADR-RES ovarian 103%
